Screening data: PubChem BioAssay, National Center for Advancing Translational Sciences (NCATS)
a7 integrin act – integrin-mediated muscular dystrophy alleviation activation | alpha7betagal myoblasts, beta-gal FDG fluorescence, 48 h | Potency, µM (doses to about 38.3 µM), without a hit: top-dose activation, usual class: activators | AID 624291 | actives 0.064% (n = 350,000);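 note: 100% = response of the positive control SU9516; nearly all actives have a fitted effect of over 60% in size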
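alpha7betagal+/- myoblasts (passage 13, 250/well) treated 48 h at 37C with compounds at 1:260 dilution of DMSO stock. Lysed, then beta-galactosidase activity read as FDG fluorescence (ex 480/em 540) after 30 min, with pre-read for autofluorescence.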
A-T KAP1 phos – potential ataxia-telangiectasia treatments restoring KAP-1 phosphorylation; Potency, µM (titrated, usually from 57.5 µM), for inactives: at the highest dose activation, most hits filed as activators; actives 0.19% (n = 320,000); F2112 A-T fibroblasts, KAP-1 phosphorylation AlphaLISA; neocarzinostatin DNA damage 30 min before lysis; note: % of control where 0% means no effect; nearly all actives have a fitted effect of over 45% in size
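ATM-like activity read as KAP-1 phosphorylation via AlphaLISA donor/acceptor antibody pairs after lysis and 6 hr at 25C. Cells were ATM-null patient fibroblasts (F2112, hTERT), dosed 60 min, then exposed to the DSB inducer NCS for 30 min.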
SW480 rereplic – DNA re-replication induction in SW480 cells. Potency, µM (titrated, usually from 46.1 µM), for the others: top-dose re-replication activation, usual class: activators. SW480 DNA re-replication, Hoechst DNA content imaging, 48 h. actives 1.8% (n = 340,000); note: % of control where 0% means no effect; nearly all actives have a fitted effect of over 55% in size
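SW480 cells exposed to compounds for 48 hr at 37 C, 5% CO2, then Hoechst-stained 40 min. Nuclear DNA content imaged by fluorescence scanning (405 nm excitation, 500-530 nm emission); re-replication scored as increased high-intensity nuclei.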
MCF10A rerep – induces DNA re-replication in MCF 10a normal breast cells | MCF 10A DNA re-replication, Hoechst nuclear intensity, 48 h | Potency, µM (top dose mostly 46.1 µM), without a hit: at the top dose activity, positive = re-replication, usual class: activators | actives 2.9% (n = 350,000) | AID 624296; note: % of control where 0% means no effect; nearly all actives have a fitted effect of over 50% in size
Mito fusion yeast – blocks mitochondrial division or promotes mitochondrial fusion | Potency, µM (highest dose often 46.1 µM), for inactives: at the top dose growth rescue (activation), usual class: activators | actives 0.23% (n = 320,000) | S. cerevisiae fusion-defective mutant growth rescue, CellTiterGlo 48 h | AID 485298; note: % of control where 0% means no effect; nearly all actives have a fitted effect of over 45% in size
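Yeast fusion mutant, YPEG (non-fermentable carbon), compound, 48 h at 37C non-permissive; CellTiterGlo added, 10 min RT, luminescence read. Rescued growth = division inhibition.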
Numbers without * were called inactive; [ ] = dose if it differs, or a comment. A selection: hits, their analogues and other compounds. The true share with any hit is near 4.2%. Calls come from the whole dose curve; as a rule, active = well fitted activation curve with a large enough effect; inconclusive = small, poorly fitted or top-dose-only effect; inactive = no such curve, though single readings can be large or run the other way. Potency is the fitted concentration of half-maximal effect.

For Cc1cccc(NC2=Nc3ccccc3N3C2=Nc2c(c(C)nn2-c2ccccc2)C3c2ccc(O)c(O)c2)c1 (stereo not drawn) the results were a7 integrin act -58.9%, A-T KAP1 phos -0.1%, SW480 rereplic 7.31µM*, MCF10A rerep inconclusive and Mito fusion yeast 15.6%.
Cc1ccc(C2Oc3ccccc3C3=C2C(c2cccs2)n2ncnc2N3)cc1 (stereo not drawn) was read as a7 integrin act -24.9%, A-T KAP1 phos 10.2%, SW480 rereplic inconclusive, MCF10A rerep 5.8µM* and Mito fusion yeast 3.9%.
Screening C/C1=C\CCC2C(/C=C(\C)CC1)OC(=O)C2CN1CCCCC1 (stereo not drawn) returned a7 integrin act -65.8%, A-T KAP1 phos 1.1%, SW480 rereplic 20.6µM*, MCF10A rerep inconclusive and Mito fusion yeast -42.7%.
Cc1cccc(NC(=S)/N=C(\N)Nc2nc(C)c3ccc(C)cc3n2)c1 was read as a7 integrin act -42.8%, A-T KAP1 phos -0.3%, SW480 rereplic 7.31µM*, MCF10A rerep inconclusive and Mito fusion yeast -1.7%.
Screening N=C1CCCN1CC(=O)c1ccc(Br)cc1 returned a7 integrin act 33.9%, A-T KAP1 phos 0.2%, SW480 rereplic -8.8%, MCF10A rerep -4.7% and Mito fusion yeast -5.5%.
`O=C1/C(=C/c2ccc([N+](=O)[O-])cc2)C=C(c2ccccc2)N1c1ccccc1` gave a7 integrin act 13.9%, A-T KAP1 phos -0.5%, SW480 rereplic 6.9%, MCF10A rerep 17.4% and Mito fusion yeast 0.6%.
For COc1ccc(OC)c(/C=C/c2nc3ccccc3[nH]c2=O)c1 the results were a7 integrin act 11.1%, A-T KAP1 phos 2.5%, SW480 rereplic 20.6µM*, MCF10A rerep 13µM* and Mito fusion yeast 23.3%.
`COc1ccc(-n2c(/C=C(\C)O)nc(=O)c3c(C)cc(C)nc32)cc1` gave a7 integrin act 10.0%, A-T KAP1 phos 10.2%, SW480 rereplic 0.3%, MCF10A rerep 1.7% and Mito fusion yeast 20µM*.
Screening CCOC(=O)C1=C(CSc2nc(-c3ccccc3)ccc2C#N)OC(N)=C(C#N)C1c1ccccc1 (stereo not drawn) returned a7 integrin act -25.2%, SW480 rereplic 14.6µM*, MCF10A rerep inconclusive and Mito fusion yeast 0.8%.
`NC(N)=N/N=C/c1ccc(Br)cc1` gave a7 integrin act -63.0%, A-T KAP1 phos 0.9%, SW480 rereplic inconclusive, MCF10A rerep 18.4µM* and Mito fusion yeast 13.0%.
CC(=O)OCC(=O)Nc1ccc(SC(F)F)cc1 was read as a7 integrin act -4.4%, A-T KAP1 phos 1.2%, SW480 rereplic -8.5%, MCF10A rerep 0.5% and Mito fusion yeast 7.1%.
CCCCCCCN(C(=O)CCl)c1ccccc1C was read as a7 integrin act 0.0%, A-T KAP1 phos 5.1%, SW480 rereplic 7.31µM*, MCF10A rerep 0.3% and Mito fusion yeast 2.7%.
For Nc1c(C(=O)C2CC2)sc2nc3c(cc12)CCC3 the results were a7 integrin act inconclusive, A-T KAP1 phos 2.0%, SW480 rereplic inconclusive, MCF10A rerep 14.6µM* and Mito fusion yeast 6.2%.
`Cc1[nH][nH]c(=O)c1C(c1c(C)[nH][nH]c1=O)c1cn(Cc2ccccc2Cl)c2ccccc12` gave a7 integrin act -14.8%, A-T KAP1 phos -5.5%, SW480 rereplic 16.4µM*, MCF10A rerep 6.51µM* and Mito fusion yeast 5.9%.
Screening Clc1cc(Cl)c(OCC#CI)cc1Cl returned SW480 rereplic inconclusive and MCF10A rerep 21.1µM*.
For CCCCCc1ccc(-c2ccc(/C=C/C(=O)O)cc2)nc1 the results were a7 integrin act 7.0%, A-T KAP1 phos -5.7%, SW480 rereplic -3.7%, MCF10A rerep inconclusive and Mito fusion yeast 12.6µM*.
COc1cc(CNC(C)c2ccccc2)cc(Br)c1OCc1ccc(F)cc1 (stereo not drawn) was read as a7 integrin act -40.6%, A-T KAP1 phos 18.8%, SW480 rereplic inconclusive, MCF10A rerep inconclusive and Mito fusion yeast -29.9%.
`COc1cc2c(cc1OC)C(NC(=O)C(F)(F)F)C/C2=N\O` (stereo not drawn) gave a7 integrin act 11.2µM*, A-T KAP1 phos 1.0%, SW480 rereplic 0.9%, MCF10A rerep 1.0% and Mito fusion yeast inconclusive.
COc1ccc(/C=N/Nc2ccc([N+](=O)[O-])cc2)cc1O was read as a7 integrin act -44.7%, A-T KAP1 phos -4.5%, SW480 rereplic 16.4µM*, MCF10A rerep 11.6µM* and Mito fusion yeast -36.3%.
O=C(Cc1ccc(Cl)cc1)Nc1ccccc1N1CCN(C(=O)c2ccccc2)CC1 was read as a7 integrin act -18.1%, A-T KAP1 phos 6.6%, SW480 rereplic inconclusive, MCF10A rerep 18.4µM* and Mito fusion yeast 1.4%.
For CCOc1cc(C)c(C(C)C)cc1S(=O)(=O)N1CC(C)OC(C)C1 (stereo not drawn) the results were a7 integrin act 8.7%, A-T KAP1 phos 5.2%, SW480 rereplic 11.6%, MCF10A rerep 2.2% and Mito fusion yeast 4.1%.
`O=C(Nc1ccc(Oc2ccsc2C(=O)O)cc1)c1ccccc1` gave a7 integrin act 43.8%, A-T KAP1 phos 50.0%, SW480 rereplic -17.9%, MCF10A rerep -6.4% and Mito fusion yeast 13.4%.
Screening O=C(CSc1nc2ccccc2c(=O)n1-c1ccc(Cl)cc1)N/N=C/C=C/c1ccccc1[N+](=O)[O-] returned a7 integrin act 7.9%, A-T KAP1 phos 8.0%, SW480 rereplic inconclusive, MCF10A rerep inconclusive and Mito fusion yeast -1.2%.
Screening C=CCn1c(SCC(=O)Nc2cc(C)on2)nc2ccccc21 returned a7 integrin act 10.0%.
`O=C(Cn1nc(C(F)(F)F)c2c1CCCC2)Nc1ccc(Br)cc1` gave Mito fusion yeast -6.4%.
For Cc1nn(-c2ccccc2)c2c1C(c1ccc(O)c(O)c1)N1C(=N2)C(Nc2ccccc2)=Nc2ccccc21 (stereo not drawn) the results were a7 integrin act -0.9%, A-T KAP1 phos 13.8%, SW480 rereplic inconclusive, MCF10A rerep inconclusive and Mito fusion yeast 26.2%.
Screening Cn1c(/C=C/c2ccccc2)nc2ccccc21 returned a7 integrin act -6.2%, A-T KAP1 phos 1.4%, SW480 rereplic -2.5%, MCF10A rerep 13.3% and Mito fusion yeast -12.2%.
`Cc1ccc(C)c(OCCn2cc(/C=C(\C#N)C(=O)NCC3CCCO3)c3ccccc32)c1` (stereo not drawn) gave a7 integrin act -19.7%, A-T KAP1 phos 1.8%, SW480 rereplic inconclusive, MCF10A rerep 16.4µM* and Mito fusion yeast 13.5%.
